# Measured values as given in the supplement of paper PMC12282887.
# ± gives the standard deviation of the averaged measurements.
# Columns and labels:
# Test in all cases: promoter activity interaction Z-score (Lux/OD deviation from empty-vector control); higher = stronger promoter induction by the compound
# [1] = system: E. coli BW25113 acrABp lux reporter
# Summary of the method: (§1)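 Four 1:2 dilutions of each compound were tested in biological duplicates on E. coli BW25113 carrying low-copy luxCDABE promoter reporters, either wild type or deleted for one of three genes. Cultures of 40 µl LB Lennox in 384-well plates were kept at 37°C and read for OD600 and luminescence every 30 min for 12 h. Integration windows were 0–8 h for wild type and 1–9 h for deletion strains, and wells under 10% of the median growth value were discarded. The score is a Z-transformed residual of growth-normalised luminescence relative to a control fit.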
# [2] = system: E. coli BW25113 marRABp lux reporter
# Summary of the method: as §1
# [3] = system: E. coli BW25113 micFp lux reporter
# Summary of the method: as §1
# [4] = system: E. coli BW25113 ompFp lux reporter
# Summary of the method: as §1
# [5] = system: E. coli BW25113 robp lux reporter
# Summary of the method: as §1
# [6] = system: E. coli BW25113 soxSp lux reporter
# Summary of the method: as §1
# [7] = system: E. coli BW25113 tolCp lux reporter
# Summary of the method: as §1
# [8] = 0.62 µg/ml, genetic background: wild type
# [9] = 0.62 µg/ml, genetic background: ΔmarA
# [10] = 0.62 µg/ml, genetic background: Δrob
# [11] = 0.62 µg/ml, genetic background: ΔsoxS
# [12] = 1.2 µg/ml, genetic background: wild type
# [13] = 1.2 µg/ml, genetic background: ΔmarA
# [14] = 1.2 µg/ml, genetic background: Δrob
# [15] = 1.2 µg/ml, genetic background: ΔsoxS
# [16] = 2.5 µg/ml, genetic background: wild type
# [17] = 2.5 µg/ml, genetic background: ΔmarA
# [18] = 2.5 µg/ml, genetic background: Δrob
# [19] = 2.5 µg/ml, genetic background: ΔsoxS
# [20] = 5 µg/ml, genetic background: wild type
# [21] = 5 µg/ml, genetic background: ΔmarA
# [22] = 5 µg/ml, genetic background: Δrob
# [23] = 5 µg/ml, genetic background: ΔsoxS
smiles,measurement,setting,value
CN[C@@H]1[C@H](O)[C@H](NC)[C@H]2O[C@@]3(O)C(=O)C[C@@H](C)O[C@H]3O[C@@H]2[C@H]1O [Spectinomycin],promoter activity interaction Z-score,[1]; [8],-0.0967 ± 0.053
same,promoter activity interaction Z-score,[1]; [9],0.63 ± 1.1
same,promoter activity interaction Z-score,[1]; [10],-0.155 ± 0.22
same,promoter activity interaction Z-score,[1]; [11],-0.229 ± 0.36
same,promoter activity interaction Z-score,[1]; [12],0.0581 ± 0.015
same,promoter activity interaction Z-score,[1]; [13],1.75 ± 0.53
same,promoter activity interaction Z-score,[1]; [14],-0.245 ± 0.14
same,promoter activity interaction Z-score,[1]; [15],0.468 ± 0.31
same,promoter activity interaction Z-score,[1]; [16],-0.0145 ± 0.16
same,promoter activity interaction Z-score,[1]; [17],0.746 ± 1
same,promoter activity interaction Z-score,[1]; [18],-0.204 ± 0.38
same,promoter activity interaction Z-score,[1]; [19],-0.222 ± 0.034
same,promoter activity interaction Z-score,[1]; [20],0.0345 ± 0.34
same,promoter activity interaction Z-score,[1]; [21],1.39 ± 0.42
same,promoter activity interaction Z-score,[1]; [22],0.0966 ± 0.39
same,promoter activity interaction Z-score,[1]; [23],0.99 ± 0.69
same,promoter activity interaction Z-score,[2]; [8],0.174 ± 0.026
same,promoter activity interaction Z-score,[2]; [9],0.168 ± 0.75
same,promoter activity interaction Z-score,[2]; [10],0.332 ± 0.41
same,promoter activity interaction Z-score,[2]; [11],-0.125 ± 0.11
same,promoter activity interaction Z-score,[2]; [12],0.433 ± 0.052
same,promoter activity interaction Z-score,[2]; [13],0.324 ± 0.39
same,promoter activity interaction Z-score,[2]; [14],0.402 ± 0.72
same,promoter activity interaction Z-score,[2]; [15],0.018 ± 0.043
same,promoter activity interaction Z-score,[2]; [16],0.0652 ± 0.25
same,promoter activity interaction Z-score,[2]; [17],-0.102 ± 0.25
same,promoter activity interaction Z-score,[2]; [18],-0.0628 ± 0.069
same,promoter activity interaction Z-score,[2]; [19],-0.128 ± 0.04
same,promoter activity interaction Z-score,[2]; [20],0.205 ± 0.44
same,promoter activity interaction Z-score,[2]; [21],0.687 ± 1.1
same,promoter activity interaction Z-score,[2]; [22],0.305 ± 0.34
same,promoter activity interaction Z-score,[2]; [23],0.00851 ± 0.23
same,promoter activity interaction Z-score,[3]; [8],0.0396 ± 0.21
same,promoter activity interaction Z-score,[3]; [9],0.0233 ± 0.13
same,promoter activity interaction Z-score,[3]; [10],0.0237 ± 0.29
same,promoter activity interaction Z-score,[3]; [11],-0.0535 ± 0.0022
same,promoter activity interaction Z-score,[3]; [12],0.102 ± 0.093
same,promoter activity interaction Z-score,[3]; [13],-0.0481 ± 0.051
same,promoter activity interaction Z-score,[3]; [14],-0.00303 ± 0.08
same,promoter activity interaction Z-score,[3]; [15],0.208 ± 0.053
same,promoter activity interaction Z-score,[3]; [16],0.0906 ± 0.13
same,promoter activity interaction Z-score,[3]; [17],0.0124 ± 0.13
same,promoter activity interaction Z-score,[3]; [18],-0.193 ± 0.016
same,promoter activity interaction Z-score,[3]; [19],0.131 ± 0.081
same,promoter activity interaction Z-score,[3]; [20],0.33 ± 0.19
same,promoter activity interaction Z-score,[3]; [21],-0.0142 ± 0.091
same,promoter activity interaction Z-score,[3]; [22],-0.115 ± 0.2
same,promoter activity interaction Z-score,[3]; [23],0.467 ± 0.33
same,promoter activity interaction Z-score,[4]; [8],0.543 ± 0.52
same,promoter activity interaction Z-score,[4]; [9],0.58 ± 0.32
same,promoter activity interaction Z-score,[4]; [10],0.8 ± 0.87
same,promoter activity interaction Z-score,[4]; [11],0.0444 ± 0.43
same,promoter activity interaction Z-score,[4]; [12],0.46 ± 0.84
same,promoter activity interaction Z-score,[4]; [13],0.92 ± 1.9
same,promoter activity interaction Z-score,[4]; [14],1.39 ± 1.6
same,promoter activity interaction Z-score,[4]; [15],0.446 ± 0.44
same,promoter activity interaction Z-score,[4]; [16],0.634 ± 0.23
same,promoter activity interaction Z-score,[4]; [17],0.0667 ± 0.36
same,promoter activity interaction Z-score,[4]; [18],0.00624 ± 0.23
same,promoter activity interaction Z-score,[4]; [19],0.0301 ± 0.019
same,promoter activity interaction Z-score,[4]; [20],1.76 ± 0.4
same,promoter activity interaction Z-score,[4]; [21],3.2 ± 2
same,promoter activity interaction Z-score,[4]; [22],1.79 ± 0.59
same,promoter activity interaction Z-score,[4]; [23],1.52 ± 0.2
same,promoter activity interaction Z-score,[5]; [8],0.57 ± 0.013
same,promoter activity interaction Z-score,[5]; [9],0.679 ± 0.25
same,promoter activity interaction Z-score,[5]; [10],0.28 ± 0.54
same,promoter activity interaction Z-score,[5]; [11],0.0239 ± 0.071
same,promoter activity interaction Z-score,[5]; [12],1.23 ± 0.055
same,promoter activity interaction Z-score,[5]; [13],1.12 ± 1
same,promoter activity interaction Z-score,[5]; [14],0.344 ± 1.1
same,promoter activity interaction Z-score,[5]; [15],0.459 ± 0.35
same,promoter activity interaction Z-score,[5]; [16],1.05 ± 0.45
same,promoter activity interaction Z-score,[5]; [17],-0.18 ± 0.022
same,promoter activity interaction Z-score,[5]; [18],-0.207 ± 0.35
same,promoter activity interaction Z-score,[5]; [19],-0.519 ± 0.17
same,promoter activity interaction Z-score,[5]; [20],1.2 ± 0.5
same,promoter activity interaction Z-score,[5]; [21],1.72 ± 1.6
same,promoter activity interaction Z-score,[5]; [22],0.387 ± 0.033
same,promoter activity interaction Z-score,[5]; [23],0.464 ± 0.086
same,promoter activity interaction Z-score,[6]; [8],-0.101 ± 0.17
same,promoter activity interaction Z-score,[6]; [9],-0.203 ± 0.0084
same,promoter activity interaction Z-score,[6]; [10],-0.117 ± 0.15
same,promoter activity interaction Z-score,[6]; [11],-0.425 ± 0.2
same,promoter activity interaction Z-score,[6]; [12],-0.0613 ± 0.16
same,promoter activity interaction Z-score,[6]; [13],-0.366 ± 0.011
same,promoter activity interaction Z-score,[6]; [14],-0.175 ± 0.039
same,promoter activity interaction Z-score,[6]; [15],-0.141 ± 0.26
same,promoter activity interaction Z-score,[6]; [16],-0.0221 ± 0.0045
same,promoter activity interaction Z-score,[6]; [17],-0.26 ± 0.096
same,promoter activity interaction Z-score,[6]; [18],-0.323 ± 0.11
same,promoter activity interaction Z-score,[6]; [19],-0.283 ± 0.26
same,promoter activity interaction Z-score,[6]; [20],0.172 ± 0.16
same,promoter activity interaction Z-score,[6]; [21],-0.231 ± 0.12
same,promoter activity interaction Z-score,[6]; [22],-0.25 ± 0.12
same,promoter activity interaction Z-score,[6]; [23],-0.213 ± 0.14
same,promoter activity interaction Z-score,[7]; [8],0.361 ± 0.53
same,promoter activity interaction Z-score,[7]; [9],0.711 ± 0.34
same,promoter activity interaction Z-score,[7]; [10],0.221 ± 0.16
same,promoter activity interaction Z-score,[7]; [11],-0.376 ± 0.49
same,promoter activity interaction Z-score,[7]; [12],-0.382 ± 0.52
same,promoter activity interaction Z-score,[7]; [13],-0.763 ± 0.28
same,promoter activity interaction Z-score,[7]; [14],-0.313 ± 0.84
same,promoter activity interaction Z-score,[7]; [15],0.357 ± 0.55
same,promoter activity interaction Z-score,[7]; [16],-0.207 ± 0.26
same,promoter activity interaction Z-score,[7]; [17],-0.0988 ± 1.2
same,promoter activity interaction Z-score,[7]; [18],-0.56 ± 0.75
same,promoter activity interaction Z-score,[7]; [19],0.223 ± 0.16
same,promoter activity interaction Z-score,[7]; [20],0.269 ± 0.23
same,promoter activity interaction Z-score,[7]; [21],-0.244 ± 0.4
same,promoter activity interaction Z-score,[7]; [22],-0.307 ± 0.99
same,promoter activity interaction Z-score,[7]; [23],0.299 ± 0.054
